Bioassay records from PubChem BioAssay.
ALOX12 inh = ALOX12 (human) lipoxygenase inhibition. P18054. purified 12hLO, xylenol orange hydroperoxide absorbance. Potency, µM (highest dose often 108 µM), most hits filed as inhibitors. 1.1% of 580,000 active. AID 1671190
Target sequence (P18054 whole entry, looked up): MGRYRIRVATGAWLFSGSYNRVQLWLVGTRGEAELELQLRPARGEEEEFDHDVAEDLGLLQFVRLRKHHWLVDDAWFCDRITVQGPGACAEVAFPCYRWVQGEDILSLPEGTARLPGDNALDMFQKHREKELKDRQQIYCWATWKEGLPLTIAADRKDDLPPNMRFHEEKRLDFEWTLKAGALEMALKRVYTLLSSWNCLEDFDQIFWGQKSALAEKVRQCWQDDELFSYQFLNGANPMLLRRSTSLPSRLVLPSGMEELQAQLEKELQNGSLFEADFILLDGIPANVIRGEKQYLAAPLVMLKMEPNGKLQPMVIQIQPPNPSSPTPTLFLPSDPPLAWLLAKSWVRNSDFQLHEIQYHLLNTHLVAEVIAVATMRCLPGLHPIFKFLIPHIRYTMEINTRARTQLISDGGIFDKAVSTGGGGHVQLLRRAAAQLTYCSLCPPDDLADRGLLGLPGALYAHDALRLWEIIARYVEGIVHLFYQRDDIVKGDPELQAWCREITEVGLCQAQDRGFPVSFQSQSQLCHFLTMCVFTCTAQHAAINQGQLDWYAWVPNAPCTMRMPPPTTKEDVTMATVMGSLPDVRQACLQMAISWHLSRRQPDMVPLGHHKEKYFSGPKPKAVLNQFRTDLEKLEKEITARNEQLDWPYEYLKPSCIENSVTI
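Hydroperoxide product was detected by ferrous iron/xylenol orange as the 573 to 405 nm absorbance ratio. Arachidonic acid at 40 uM (final) was turned over for 30 min at room temperature by 150 nM human 12hLO, pH 7.0 Hepes buffer, after 15 min compound preincubation.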
TDP1 cell noCPT = qHTS for Inhibitors of human tyrosyl-DNA phosphodiesterase 1 (TDP1): qHTS in cells in absence of CPT; 15% of 420,000 active; AID 686978, 2013; DT40 Tdp1-/- hTDP1 cells, no CPT, ATP luminescence, 48 h; Potency, µM (highest dose often 46.2 µM), usual class: inhibitors; note: nearly all actives have a fitted effect of over 55% in size
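Seeded 400 DT40-hTDP1 cells/well (vehicle DMSO, no 20 nM CPT); pinned compounds; ≥48 hr at 37 °C; CellTiter-Glo luminescence as viability measure.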
HT1080 IDH1KD tx = kills HT-1080 cells with IDH1 knockdown | HT-1080 IDH1 knockdown viability, ATP luminescence, 48 h | Potency, µM (titrated, usually from 46.1 µM), most hits filed as cytotoxic | 2% of 360,000 active | AID 686971
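HT-1080-IDH1KD cells (IDH1 knocked down), 750/well in RPMI with 5% FBS, treated with compound 48 h at 37 degrees C. Viability by CellTiter-Glo luminescence, normalised to DMSO and no-cell wells; concentration-response curves classed.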
HT1080NT lethal = kills 2HG-producing HT-1080-NT fibrosarcoma cells; HT-1080-NT fibrosarcoma viability, CellTiter-Glo ATP luminescence, 48 h; Potency, µM (top dose mostly 46.1 µM), usual class: cytotoxic; 1.6% of 360,000 active;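 note: NT is the 2HG producing partner of a matched IDH1 knockdown line; nearly all actives have a fitted effect of over 55% in size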
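750 cells/well, RPMI + 5% FBS; 2 h settle, compound pin-transfer, 48 h at 37 degrees C. CellTiter-Glo 10 min RT, luminescence. Normalized to DMSO and media-only wells.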
IL-1B inflam inh = blocks inflammasome-driven IL-1 beta release. THP-1 LPS/ATP IL-1B secretion, AlphaLISA, 16 h; stronger effect = lower value. activity change, % at 57.5 µM. 4.7% of 360,000 active. AID 743279; in the data active = activity change below about -50%; inconclusive = mostly about -30% to -49%
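THP-1 cells pretreated 1 hr with compounds (up to 57.5 uM final), then stimulated with LPS (250 ng/mL final) plus ATP (1.25 mM final); secreted IL-1B measured by AlphaLISA after 16 hr, decreased signal indicating inhibition.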
DT40 TDP1 CPT = growth inhibition of DT40 Tdp1-/-;hTDP1 cells with camptothecin (screen for TDP1 inhibitors) | chicken DT40 Tdp1-/-;hTDP1 cells + 20 nM CPT, ATP luminescence, 48 h | Potency, µM (series often up to 46.2 µM), usual class: inhibitors | 12% of 420,000 active | AID 686979; note: nearly all actives have a fitted effect of over 55% in size
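Chicken DT40 Tdp1-/- cells stably complemented with human TDP1 were seeded at 400 cells/well in medium containing 20 nM camptothecin, exposed to pin-transferred compounds, and grown at 37 °C for at least 48 hr. Viability was read as ATP luminescence.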
Large screens that a line does not name were inactive. Shown is part of a subset that was picked to be rich in hits. Unless noted, calls come from the whole dose curve; as a rule, active = well fitted curve in the direction sought with a large enough effect; inconclusive = small, poorly fitted or top-dose-only effect, or another doubt; inactive = no such curve, though single readings can be large; an effect the other way counts as inactive or inconclusive.

CCCCC(C(=O)NC1CCCC1)N(Cc1ccccc1)C(=O)c1snc(C(N)=O)c1N (configuration not stated)	TDP1 cell noCPT 20.6µM, DT40 TDP1 CPT inconclusive
Cc1ccc(S(=O)(=O)N2CCC(Oc3ncccc3C(=O)N(C)C)C2)cc1C (configuration not stated)	none (no result: TDP1 cell noCPT, HT1080 IDH1KD tx, HT1080NT lethal, IL-1B inflam inh, DT40 TDP1 CPT)
COc1ccc(-c2[nH]ncc2CN(C)C(C)c2cccs2)c(F)c1 (configuration not stated)	TDP1 cell noCPT inconclusive, DT40 TDP1 CPT 16µM
Cc1oc(-c2cccc(F)c2)nc1CN1CCCN(C(=O)c2ccco2)CC1	ALOX12 inh inconclusive
N#Cc1c(SCC(N)=O)nc(N2CCOCC2)c2c1CCCC2	none (no result: TDP1 cell noCPT, HT1080 IDH1KD tx, HT1080NT lethal, IL-1B inflam inh, DT40 TDP1 CPT)
COc1ccc(NC(=S)NC(=O)c2ccc3c(c2)OCCO3)cc1	ALOX12 inh 7.1µM, TDP1 cell noCPT 18µM, DT40 TDP1 CPT inconclusive
COc1ccc(Cl)cc1NC(=O)CSc1nnc2[nH]c(=O)cc(-c3ccccc3)n12	none (no result: HT1080 IDH1KD tx, HT1080NT lethal, IL-1B inflam inh)
CCSc1ncc(Cl)c(C(=O)Nc2cccc(Cl)c2)n1	TDP1 cell noCPT inconclusive, DT40 TDP1 CPT 10µM (no result: HT1080 IDH1KD tx, HT1080NT lethal, IL-1B inflam inh)
COc1ccccc1-n1cc(-c2ccc(Br)cc2)[nH]c1=S	ALOX12 inh inconclusive, TDP1 cell noCPT 13µM, DT40 TDP1 CPT 16µM
CC1CCCCC1NC(=S)NC(=O)c1sc2ccccc2c1Cl (configuration not stated)	TDP1 cell noCPT inconclusive
O=C(c1cc(-c2ccco2)nc2ccccc12)N1CCCC(C(F)(F)F)C1 (configuration not stated)	DT40 TDP1 CPT inconclusive
O=C(Nc1cccc(-c2nc3cccnc3s2)c1)c1cccc(Br)c1	TDP1 cell noCPT 8.2µM, DT40 TDP1 CPT 8.2µM (no result: HT1080 IDH1KD tx, HT1080NT lethal, IL-1B inflam inh)
CCOc1ccc(NC(=O)Cn2cc(C(=O)c3ccc(F)cc3)c(=O)c3cc4c(cc32)OCO4)cc1	ALOX12 inh inconclusive (no result: HT1080 IDH1KD tx, HT1080NT lethal, IL-1B inflam inh)
NC(=S)N=Nc1c(O)n(CCCl)c2ccccc12	TDP1 cell noCPT 2.59µM, DT40 TDP1 CPT 13µM
CCOc1ccc(NC(=O)c2cn(-c3ccc(OCC)cc3)c(=O)c3cc(OC)c(OC)cc23)cc1	none
CCCCC[C@H](C)N1C[C@H](COCc2ccccc2)Oc2cc(N3CC[C@H](O)C3)ccc2S1(=O)=O	TDP1 cell noCPT inconclusive, HT1080 IDH1KD tx inconclusive, HT1080NT lethal inconclusive, DT40 TDP1 CPT inconclusive
Cc1ccc(NC(=O)CCc2c[nH]c3ccccc23)cc1F	none (no result: TDP1 cell noCPT, HT1080 IDH1KD tx, HT1080NT lethal, IL-1B inflam inh, DT40 TDP1 CPT)
CCCSCCCNC(=O)C1CCN(C(=O)c2cc3sccc3n2C)CC1	TDP1 cell noCPT 21µM, DT40 TDP1 CPT 21µM (no result: HT1080 IDH1KD tx, HT1080NT lethal, IL-1B inflam inh)
Cc1ccc(SC[C@H](Cc2ccccc2)N2CCN(C)CCC2=O)cc1	TDP1 cell noCPT inconclusive, DT40 TDP1 CPT inconclusive
O=C(CSc1ccc2ccccc2n1)N(C1CC1)C1CCS(=O)(=O)C1 (configuration not stated)	none (no result: TDP1 cell noCPT, HT1080 IDH1KD tx, HT1080NT lethal, IL-1B inflam inh, DT40 TDP1 CPT)
CCc1cccc(N2C(=O)CS(=O)(=O)C23C(=O)N(Cc2ccccc2)c2ccc(C)cc23)c1 (configuration not stated)	TDP1 cell noCPT 18µM, DT40 TDP1 CPT inconclusive (no result: HT1080 IDH1KD tx, HT1080NT lethal, IL-1B inflam inh)
Cc1ccc(Cn2cnc3nc4c(cc3c2=O)CC(C)CC4)cc1 (configuration not stated)	TDP1 cell noCPT 15µM, DT40 TDP1 CPT 21µM (no result: HT1080 IDH1KD tx, HT1080NT lethal, IL-1B inflam inh)
CC(C)Cn1c(-c2ccc(Br)cc2)c[nH]c1=S	ALOX12 inh 35µM, TDP1 cell noCPT 15µM, DT40 TDP1 CPT 16µM
CC1=C(C(=O)N2CCCCC2)C(c2cc(Br)ccc2F)C2=C(CCCC2=O)N1 (configuration not stated)	none (no result: TDP1 cell noCPT, HT1080 IDH1KD tx, HT1080NT lethal, IL-1B inflam inh, DT40 TDP1 CPT)
COc1ccccc1OCCCCN1CCCCC1	none
CC1CCC(NC(=O)CN2C(=O)c3ccccc3S2(=O)=O)CC1 (configuration not stated)	none
